Luc counter = Counterscreen for Luciferase (Kinase-Glo TM) Inhibition. Kinase-Glo luciferase, ATP luminescence, 8 min. Potency, µM (titrated, usually from 38.3 µM), for the others: top-dose activity change, negative = inhibition, most hits filed as inhibitors. hit rate 0.28% among 200,000. AID 1379, 2008; also: potency is read from the fitted curve at half-maximal effect; % is scaled to controls: 0 for no effect and ±100 for the full control effect; nearly all actives have a fitted effect of over 60% in size
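Compounds were added to a substrate mix at pH 7.2 (50 mM imidazole, 10 uM ATP, within the enzyme's linear range), followed by Kinase-Glo detection reagent; luminescence was measured after 8 minutes at ambient temperature.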
GALK inh = qHTS Assay for Inhibitors of Human Galactokinase (GALK); hit rate 0.007% among 270,000; P51570; Purified GALK, Kinase-Glo residual ATP luminescence; Potency, µM (titrated, usually from 57.5 µM), for the others: at the top dose activity change, negative = inhibition, actives largely listed as inhibitors; also: potency is read from the fitted curve at half-maximal effect; % is scaled to controls: 0 for no effect and ±100 for the full control effect
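GALK at 5 nM final was combined with compound, 35 uM ATP and 100 uM galactose in HEPES pH8.0 with MgCl2 and DTT. The reaction ran one hour at room temperature before luminescent ATP detection.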
RXFP1 antag = qHTS Assay for Antagonists of the Relaxin Receptor RXFP1 | Relaxin receptor 1 (Homo sapiens), Q9HBX9 | HEK293-RXFP1, relaxin-stimulated cAMP HTRF, 30 min; stronger effect = lower value | hit rate 0.59% among 350,000 | activity change, negative = inhibition, % at 57.5 µM;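 active = activity change of -60% or lower, but not beyond a set lower limit; inconclusive = change between -60% and -40%, or beyond the set limit; inactive = change above -40%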; also: % is scaled to controls: 0 for no effect and ±100 for the full control effect
Target sequence (Q9HBX9 whole entry, looked up): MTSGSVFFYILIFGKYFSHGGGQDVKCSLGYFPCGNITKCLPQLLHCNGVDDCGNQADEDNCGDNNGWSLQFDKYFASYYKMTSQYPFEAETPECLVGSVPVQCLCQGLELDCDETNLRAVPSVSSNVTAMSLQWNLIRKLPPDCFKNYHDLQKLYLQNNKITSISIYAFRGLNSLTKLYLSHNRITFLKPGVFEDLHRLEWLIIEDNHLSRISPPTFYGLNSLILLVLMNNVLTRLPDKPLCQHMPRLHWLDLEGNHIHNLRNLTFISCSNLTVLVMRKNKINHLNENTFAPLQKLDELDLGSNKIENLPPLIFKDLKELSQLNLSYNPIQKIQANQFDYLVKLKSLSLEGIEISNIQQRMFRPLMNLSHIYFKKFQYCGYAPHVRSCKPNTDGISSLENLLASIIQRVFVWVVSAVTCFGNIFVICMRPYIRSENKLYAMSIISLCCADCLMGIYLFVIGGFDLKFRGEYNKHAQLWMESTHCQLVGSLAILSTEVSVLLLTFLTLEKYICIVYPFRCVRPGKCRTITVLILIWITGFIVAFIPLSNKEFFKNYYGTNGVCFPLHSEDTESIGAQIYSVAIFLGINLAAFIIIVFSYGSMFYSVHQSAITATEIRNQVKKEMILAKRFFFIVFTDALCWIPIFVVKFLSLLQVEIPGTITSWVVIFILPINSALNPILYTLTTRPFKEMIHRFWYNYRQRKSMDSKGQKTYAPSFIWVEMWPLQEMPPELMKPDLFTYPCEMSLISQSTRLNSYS
RXFP1 agonist = qHTS Assay for Agonists of the Relaxin Receptor RXFP1; hit rate 0.3% among 370,000; Relaxin receptor 1 (Homo sapiens), Q9HBX9; Potency, µM (top dose mostly 57.5 µM), for inactives: at the highest dose activation, most hits filed as activators; HEK293T-RXFP1 cAMP TR-FRET, 30 min; response scale: percent of porcine relaxin response, buffer zero; also: potency is read from the fitted curve at half-maximal effect; % is scaled to controls: 0 for no effect and ±100 for the full control effect; nearly all actives have a fitted effect of over 60% in size
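HEK293 cells stably expressing RXFP1, treated 30 min at 37C with compounds plus PDE4 inhibitor Ro 20174; cAMP measured by HTRF TR-FRET. Normalized to buffer and 29 nM porcine relaxin; EC50 by Hill fit.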
PKM2 activator = qHTS Assay for Activators of Human Muscle isoform 2 Pyruvate Kinase; hit rate 0.34% among 260,000; AID 1631, 2009; Pyruvate kinase PKM (Homo sapiens), P14618; purified PKM2, Kinase-Glo ATP luminescence, activation; response scale: 0% is enzyme alone, no compound; Potency, µM (doses to about 57.5 µM), inactives show at the top dose activation, usual class: activators; also: potency is read from the fitted curve at half-maximal effect; % is scaled to controls: 0 for no effect and ±100 for the full control effect; nearly all actives have a fitted effect of over 55% in size
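Purified hPK-M2 (>95%) run at intermediate activity with 0.1 mM ADP and 0.5 mM PEP in 50 mM imidazole pH 7.2, KCl, MgCl2; 1 h room temperature. ATP formed read by Kinase-Glo luminescence; normalized to uninhibited and no-enzyme controls.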
miR-21 act = qHTS Assay for Modulators of miRNAs and/orActivators of miR-21. HeLa miR-21 FLuc reporter, luciferase, 48 h. Potency, µM (series often up to 38.3 µM), for inactives: top-dose activity change, positive = activation, hits mostly activators. 340,000 tested, under 10 active;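 also: % of control where 0% means no effect; miR-21 action dims this reporter so a rising signal means less miR-21 action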
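HeLa cells stably expressing CMV-driven firefly luciferase with a downstream miR-21 binding sequence, endogenously expressing miR-21, were treated with titrations (up to about 40uM final) for 48 hours at 37 degree Celsius. Luciferase luminescence was read after lysis.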
Numbers without * were called inactive; ? = inconclusive; nt = not tested or not shown; ! = not confirmed by another sample; [ ] = dose if it differs, or a comment. Only some compounds are listed: those with a hit (about 0.92% of all), similar ones and a draw of the others. Unless noted, calls follow the shape of the dose curve; as a rule, active = well fitted curve in the direction sought with a large enough effect; inconclusive = small, poorly fitted or top-dose-only effect, or another doubt; inactive = no such curve, though single readings can be large; an effect the other way counts as inactive or inconclusive.

SMILES	Luc counter	GALK inh	RXFP1 antag	RXFP1 agonist	PKM2 activator	miR-21 act
c1ccc2c(CCNc3ncnc4nc[nH]c34)cccc2c1	-1%	1%	-14	2%	-2%	22%
O=C(Nc1nnc(C2=COCCO2)o1)c1ccc(Cc2ccccc2)cc1	-1%	1%	-65*	0%	2%	-1%
CCCCNC(=O)c1ccc2c(=O)n(CCCOCC)c(=S)[nH]c2c1	-2%	0%	-7	11%	-1%	0%
N/C(=N\OC(=O)c1ccc(Cl)cc1Cl)c1ccccc1	11µM*	4%	23	-2%	-28%	-40%
COc1ccc(-c2cn3cc(C)ccc3n2)cc1OC	?	0%	-7	1%	-31%	-14%
Cc1cc(C)nc(SCC(=O)NC2CCCC2)n1	2%	0%	-9	2%	-1%	-5%
COc1ccc(/C(C)=N/NC(=S)NCCc2ccccc2)c(O)c1	nt	5%	-62*	1%	nt	3%
O=[N+]([O-])c1ccc(Cl)c2c1C1C=CCC1C(c1ccccn1)N2 (stereo not drawn)	-8%	10%	-118*	-2%	-28%	0%
O=C(NC1CC1)c1ccc(Cn2c(SCc3ccccc3F)nc3cccnc32)cc1	nt	nt	-13	8%	nt	?
CNC1=CN=C(c2ccccc2)c2cc(Cl)ccc2N1	0%[39.9 µM]	nt	nt	nt	nt	nt
O=[N+]([O-])c1cc2c(c(CSc3ncccn3)c1)OCOC2	4%	10%	11	14µM*	0%	-55%
O=C(CS(=O)(=O)c1ccccc1)c1cc2cc(F)ccc2oc1=O	nt	-14%	-72*	-1%	nt	-7%
c1ccc(-c2nc(-c3cccc4ccccc34)c(NC3CCCCC3)o2)cc1	-1%	nt	nt	nt	nt	nt
CCS(=O)(=O)c1ccc(OC)c(C(=O)OC)c1	nt	nt	-27	nt	nt	nt
Cc1cccc(CS(=O)(=O)c2ncc(Cl)c(C(=O)NCc3ccccc3)n2)c1	nt	-6%	-62*!	-1%	nt	?
Cc1cc(SCC(=O)N/N=C/c2ccc(O)c(O)c2)nc2ccccc12	nt	3%	-67*	-3%	5%	-3%
Cc1cc(C2=NNC(=NC3CC3)SC2)c(C)n1-c1ccccc1F	11µM*	4%	-14	2%	2%	?
COc1cc(/C=C(/C#N)C(=O)Nc2ccccc2)ccc1OCc1ccc(C(=O)O)cc1	1%	-13%	4	-1%	-3%	-18%
CCOc1ccc(/C=N/Nc2ccccn2)cc1	10µM*	-2%	-8	0%	-20%	-43%
CC(C)(C)NS(=O)(=O)c1ccc2c(c1)oc(=O)c1cc(S(=O)(=O)NC(C)(C)C)ccc12	-6%	0%	3	9%	-15%	-2%
COC(=O)[C@H]1CC2(CC=C(C)C)C(=O)[C@@](CC=C(C)C)(C(=O)C(C(=O)c3ccccc3)=C2OC)C1(C)C (tested in a mixture with another compound)	1%	nt	nt	nt	nt	nt
O=C(/C=C/c1ccc2c(c1)OCO2)c1cccs1	8.9µM*	nt	nt	nt	nt	nt
Cc1nc(SCc2ccc([N+](=O)[O-])cc2)n[nH]1	nt	0%	-73*	1%	11%	-22%
Clc1ccc(/C=N/Nc2ccccn2)cc1	-17%	-3%	-8	2%	-3%	-54%
COC(=O)c1c(NC(=S)Nc2ccccc2Cl)sc(C)c1C	-2%	-6%	-107*	8%	-2%	-3%
SMILES	Luc counter	GALK inh	RXFP1 antag	RXFP1 agonist	PKM2 activator	miR-21 act
CCN1C(=O)[C@H]2[C@@H](c3ccc(OC)cc3)N3C(=O)CN(CCOC)C(=O)[C@@]3(Cc3ccccc3)[C@H]2C1=O	nt	nt	nt	0%	-1%	0%
COC(=O)c1ccc(CCc2cc(O)ccc2O)cc1	-10%[7.66 µM]	nt	-72*	nt	nt	nt
CN(C(=O)CSc1nc2scc(-c3ccccc3)c2c(=O)[nH]1)c1ccccc1	nt	nt	-64*	nt	nt	nt
Cc1sc2nc(SCC(=O)NCc3ccco3)n(C)c(=O)c2c1C	-8%	9%	7	4%	0%	-1%
CCN(CC)CCCN(C(=O)c1ccco1)c1nc(-c2ccc(C)cc2)cs1	-8%	10%	-14	0%	-6%	-6%
O=Nc1ccc(NOC(=O)c2ccccc2)cc1	10µM*	6%	-11	0%	-46%	1%
COc1ccccc1N1CCN(C(=O)CSc2nc(C)c(Cc3ccccc3)c(=O)[nH]2)CC1	3%	-3%	4	0%	13µM*	2%
CCOC(=O)N1CCN(S(=O)(=O)c2c(C)nc3sccn3c2=O)CC1	nt	-3%	-5	?	nt	-3%
O=C(O)c1ccc(/C=N\Nc2ccc(S(=O)(=O)N3CCOCC3)cc2[N+](=O)[O-])cc1	nt	11%	-7	2%	-2%	-1%
COc1ccc(C(=O)Nc2ccccc2C(=O)N/N=C/c2ccco2)cc1	2.8µM*	9%	1	2%	-59%	-28%
CC(=O)Nc1nc(C)c(C(C)=O)s1	-1%	0%	3	19%	-4%	4%
O=C(COC(=O)c1cc(-c2cccs2)nn1-c1ccccc1)Nc1ccc(F)c([N+](=O)[O-])c1	0%	-1%	2	0%	-13%	-2%
COC(=O)c1ccc(CCc2cc(O)c(Br)cc2O)cc1	nt	nt	-96*	nt	nt	nt
Cc1ccc(NS(=O)(=O)c2cc(NC(=O)c3ccc4c(c3)NC(=O)CS4)ccc2C)c(C)c1	6%	10%	-63*	-1%	1%	?
c1ccc(-c2nc3ccccc3[nH]2)nc1	7.9µM*	nt	20	0%	-46%	-42%
CC(=O)c1c(C)[nH]c(C(=O)Nc2cccc(S(=O)(=O)N(C)C)c2)c1C	-2%	-1%	-19	0%	?	-47%
C=C(C(C)=O)C(O)c1ccco1 (stereo not drawn)	-2%	nt	nt	nt	nt	nt
CN(C)c1ccc(Cc2cc3c(O)ccc(O)c3cc(Cc3ccc(N(C)C)cc3)c2=O)cc1	nt	nt	-107*	nt	nt	nt
COc1ccc(C=C2C=C(C(C)(C)C)C(=O)C(C(C)(C)C)=C2)cc1OC	nt	2%	-88*	0%	2%	6%
COc1ccc2c(c1)O[C@@H](c1cccc(C(F)(F)F)c1)[C@H](OC(=O)NS(=O)(=O)c1ccc(F)cc1)C2=O	2%	nt	nt	nt	nt	nt
Cc1cc(NC(=O)CS(=O)(=O)c2ccc(Cl)cc2)no1	nt	-4%	1	1%	nt	-1%
CN1CCc2c(sc(NC(=O)CSc3ccc(F)cc3)c2-c2nc3ccccc3s2)C1	nt	nt	-96*	-30%	nt	-3%
C/C(=N\NC(=O)C1=NNC(=O)C1C)c1cccs1 (stereo not drawn)	10µM*	0%	-5	0%	-54%	-51%
COc1ccc(/C=C(\C#N)C(N)=O)cc1OC	-6%[7.66 µM]	nt	nt	nt	nt	nt
COc1ccc(Cl)cc1Nc1nnc(-c2ccncc2)s1	nt	-2%	2	1%	nt	-11%
Cc1ccc2c(c1)cc(CN(Cc1ccco1)C(=O)N1CCOCC1)c1nnnn12	2%	5%	-2	1%	-2%	1%

From PubChem BioAssay
